High-throughput results (PubChem)
Cycloheximide cs: counter-screen hit for Shiga toxin inhibitors, cycloheximide. cell reporter, cycloheximide protein synthesis inhibition counterscreen. max response, %. hit rate 12% among 300,000; in the data active = max response mostly above about 13%, no sharp cut-off; inactive = mostly below about 14%; also: read at 38.3 µM for the half of the compounds with a filed dose
LASV entry inh: blocks Lassa virus binding to or entry into cells; hit rate 1.2% among 300,000; Lassa virus pseudotype entry inhibition, cell reporter; Potency, µM (doses to about 37.9 µM), actives largely listed as inhibitors; calls by dose curve; tested in HEK293 cells; also: nearly all actives have a fitted effect of over 50% in size
Marburg entry inh: blocks Marburg virus binding to or entry into cells | Marburg virus pseudotyped entry inhibition, cell reporter | Potency, µM (series often up to 37.8 µM), hits mostly inhibitors | hit rate 1.8% among 300,000 | AID 540276; calls by dose curve; tested in HEK293 cells
Shiga toxin inh: Shiga toxin inhibition; hit rate 9.2% among 290,000; inhibition, % at 38.7 µM; Vero cells, Shiga toxin protein synthesis inhibition reporter; AID 2315; in the data active = inhibition mostly above about 28%, no sharp cut-off; inactive = mostly below about 43%
AMA1 RON2 block: inhibitors of Plasmodium falciparum AMA1-RON2 interaction | AlphaScreen AMA1-biotinylated RON2 peptide binding | Potency, µM (highest dose often 58.2 µM), actives largely listed as inhibitors | hit rate 0.2% among 360,000; active = well fitted inhibition curve with a large enough effect; inconclusive = small, poorly fitted or top-dose-only effect; inactive = no such curve, though single readings can be large or run the other way; also: nearly all actives have a fitted effect of over 45% in size
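AMA1 (3D7) with his tag at 25 nM final met compounds first, then biotinylated RON2 peptide at 25 nM; detection used donor plus acceptor beads, 10 µg/mL apiece, read by AlphaScreen after 30 min at room temperature.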
Numbers stand for hits. Shown is part of a subset that was picked to be rich in hits.

Results for CC(C)CN1C(=O)N[C@@](NC(=O)c2cccnc2)(C(F)(F)F)C1=O ?
Marburg entry inh: inactive

What do the screens show for `c1ccc(NC2=Nc3ccccc3CC2)cc1`?
Cycloheximide cs: 37; LASV entry inh: inconclusive; Marburg entry inh: inactive; Shiga toxin inh: 45; AMA1 RON2 block: inactive

What do the screens show for `CC(CCN1CCc2nc(-c3ccccc3)c(-c3ccccc3)cc2C1)=NOC[C@@H](O)[C@H]1O[C@@H]2OC(C)(C)O[C@H]2[C@@H]1O`?
Marburg entry inh: inactive

How did Cc1csc(NC(=O)c2ccc(S(=O)(=O)N3CCCC3)cc2)n1 do in these assays?
Cycloheximide cs: 17.1; Shiga toxin inh: inactive; AMA1 RON2 block: inactive

How did Clc1ccc(OCc2nnc3n2CCCCC3)c(Cl)c1 do in these assays?
Cycloheximide cs: 28; Shiga toxin inh: 56; AMA1 RON2 block: inactive

How did Nc1ccc2c(c1)nnn2-c1ccccc1 do in these assays?
Cycloheximide cs: 32.0; LASV entry inh: inconclusive; Marburg entry inh: inconclusive; Shiga toxin inh: inactive; AMA1 RON2 block: inactive

How did CN(C)C(=O)CSc1nc2ccc(C(=O)c3ccccc3)cc2[nH]1 do in these assays?
Cycloheximide cs: 23.3; AMA1 RON2 block: inactive

Results for COc1ccccc1N(Cc1ccccc1)S(=O)(=O)c1cccc(C(=O)NC2CC(C)(C)NC(C)(C)C2)c1 ?
LASV entry inh: inconclusive; Marburg entry inh: inconclusive; AMA1 RON2 block: inactive

What do the screens show for `COc1ccccc1/C=C(/CC(=O)NCc1ccc2c(c1)OCO2)c1nc2ccccc2s1`?
Cycloheximide cs: 20.5; LASV entry inh: inactive; Marburg entry inh: inconclusive; Shiga toxin inh: 67.2; AMA1 RON2 block: inactive

Results for COc1ccc(CNC(=O)c2cccn2-c2nnc(N3CCCC3)s2)c(OC)c1 ?
LASV entry inh: inactive

What do the screens show for `Cc1ccc(-c2nnc(Cc3ccc([N+](=O)[O-])cc3)o2)cc1`?
Cycloheximide cs: 56.4; Shiga toxin inh: 69.1; AMA1 RON2 block: inactive

Results for NC(=O)COC(=O)c1c2c(nc3ccccc13)CCCC2 ?
Cycloheximide cs: inactive; LASV entry inh: inactive; Marburg entry inh: inactive; Shiga toxin inh: inactive; AMA1 RON2 block: inactive

How did Clc1ccc(Cc2nnc(-c3ccccc3Br)o2)cc1 do in these assays?
Cycloheximide cs: 22; LASV entry inh: inactive; Marburg entry inh: inactive; Shiga toxin inh: 39; AMA1 RON2 block: inactive

How did OCC(O)/C=N/Nc1nc2ccccc2s1 (centres undefined) do in these assays?
Cycloheximide cs: inactive; LASV entry inh: inactive; Marburg entry inh: inconclusive; Shiga toxin inh: 48; AMA1 RON2 block: inactive

What do the screens show for `CC(C)CNS(=O)(=O)c1ccc(S(=O)(=O)N2CCN(CCC#N)CC2)cc1`?
Cycloheximide cs: inactive; Shiga toxin inh: inactive; AMA1 RON2 block: inactive

How did CCOC(=O)N/N=C/c1c[nH]c2ccccc12 do in these assays?
Cycloheximide cs: inactive; Shiga toxin inh: inactive; AMA1 RON2 block: inactive

How did Cc1cc2nc3c(c(=O)n2[nH]1)CCCC3 do in these assays?
Cycloheximide cs: inactive; LASV entry inh: inactive; Marburg entry inh: inactive; Shiga toxin inh: inactive; AMA1 RON2 block: inactive

Results for Cc1ccc(CN2C(=O)c3ccccc3NC23CCN(Cc2ccccc2)CC3)cc1 ?
Cycloheximide cs: inactive; LASV entry inh: inconclusive; Marburg entry inh: inconclusive; Shiga toxin inh: inactive; AMA1 RON2 block: inactive

What do the screens show for `O=C(Nc1cccc(Cl)c1)c1ccc(OC(=S)N2CCOCC2)cc1`?
Cycloheximide cs: 39; LASV entry inh: inactive; Marburg entry inh: inactive; Shiga toxin inh: 103; AMA1 RON2 block: inactive

Results for O=C(/C=C/NNC(=O)c1ccccc1O)c1ccccc1 ?
Cycloheximide cs: 32; LASV entry inh: inconclusive; Marburg entry inh: inactive; AMA1 RON2 block: inactive

What do the screens show for `Cc1ccccc1CSc1nnc(-c2ccco2)n1Cc1ccco1`?
Cycloheximide cs: inactive; LASV entry inh: inactive; Marburg entry inh: inactive; Shiga toxin inh: inactive; AMA1 RON2 block: inactive

How did COC(=O)N[C@@H](c1ccco1)[C@]1(C(C)=O)CCCC1=O do in these assays?
Marburg entry inh: inactive

What do the screens show for `Cc1ccc(/C=N\Nc2nc3ccc(Cl)cc3[nH]2)o1`?
Cycloheximide cs: 41; LASV entry inh: inconclusive; Marburg entry inh: inactive; Shiga toxin inh: 119; AMA1 RON2 block: inactive

Results for COc1ccc(/C=C/C(=O)Nc2ccc3nc(N4CCC(C)CC4)cc(C)c3c2)cc1OC ?
LASV entry inh: inconclusive; Marburg entry inh: 10µM

What do the screens show for `CCOC(=O)C1CCCN(/C=C2\SC(=S)N(CC)C2=O)C1` (centres undefined)?
Cycloheximide cs: 7.9; Marburg entry inh: inactive; Shiga toxin inh: inactive; AMA1 RON2 block: inactive

Results for Cc1ccc(-n2ncc3c(NCc4ccc5c(c4)OCO5)ncnc32)c(C)c1 ?
Cycloheximide cs: inactive; LASV entry inh: inconclusive; Marburg entry inh: inactive; Shiga toxin inh: inactive; AMA1 RON2 block: inactive

Results for CSc1ccccc1OCc1cc(C(=O)N(C)Cc2cc(C)[nH]n2)no1 ?
Cycloheximide cs: 28; LASV entry inh: inconclusive; Marburg entry inh: inactive; Shiga toxin inh: inactive; AMA1 RON2 block: inactive

How did Cc1ccc(C)n1-c1c(C(=O)NCCCN2CCN(c3ccc(F)cc3)CC2)sc2ncccc12 do in these assays?
LASV entry inh: inactive

Results for Cc1ccc(OC(=O)c2cccc(S(=O)(=O)N3CCCC3)c2)c(-n2nc3ccccc3n2)c1 ?
Cycloheximide cs: 69; LASV entry inh: inactive; Marburg entry inh: inactive; Shiga toxin inh: active; AMA1 RON2 block: inactive

How did CC1Cc2ccccc2N1C(=O)CCn1cccn1 (centres undefined) do in these assays?
Cycloheximide cs: inactive; Shiga toxin inh: inactive; AMA1 RON2 block: inactive

Results for CCOC(=O)Nc1c(O)ccc2oc(C)c(-c3ccccc3)c12 ?
Cycloheximide cs: inactive; LASV entry inh: inactive; Marburg entry inh: inactive; Shiga toxin inh: inactive; AMA1 RON2 block: inactive

What do the screens show for `COc1ccc(C(=O)NC(=S)N2CCCC2)cc1`?
Cycloheximide cs: inactive; LASV entry inh: inconclusive; Marburg entry inh: inactive; Shiga toxin inh: inactive; AMA1 RON2 block: inactive

How did O=C(CC(C(=O)O)c1ccccc1)c1cccs1 (centres undefined) do in these assays?
Cycloheximide cs: inactive; LASV entry inh: inactive; Marburg entry inh: inactive; Shiga toxin inh: inactive; AMA1 RON2 block: inactive

Results for CCNC(=O)c1c(C)oc2ncn(C)c(=O)c12 ?
LASV entry inh: inactive

How did CCOC(=O)c1cnc2cc(C(F)(F)F)ccc2c1N1CCN(c2cccc(Cl)c2)CC1 do in these assays?
LASV entry inh: inactive; Marburg entry inh: inactive

Results for O=C(NCCOc1ccc(F)cc1)c1ccccc1SCc1ccccc1 ?
Cycloheximide cs: inactive; LASV entry inh: inconclusive; Marburg entry inh: 11µM; Shiga toxin inh: inactive; AMA1 RON2 block: inactive

What do the screens show for `C=CCNC(=S)N1CCN(c2cccc(C(F)(F)F)c2)CC1`?
Cycloheximide cs: 45.9; LASV entry inh: inactive; Marburg entry inh: inconclusive; Shiga toxin inh: inactive; AMA1 RON2 block: inactive

What do the screens show for `Cn1cccc1CC(=O)N/N=C/c1ccco1`?
Cycloheximide cs: inactive; LASV entry inh: inactive; Marburg entry inh: inactive; Shiga toxin inh: inactive; AMA1 RON2 block: inactive

What do the screens show for `O=C1c2ccccc2-c2nnc(-c3ccc(F)cc3)cc21`?
Cycloheximide cs: 42; LASV entry inh: inactive; Marburg entry inh: inconclusive; Shiga toxin inh: 80; AMA1 RON2 block: inactive

How did COc1ccc(-c2nc3c(c(=O)[nH]c(=O)n3Cc3ccccc3)n2CCO)cc1 do in these assays?
Cycloheximide cs: inactive; LASV entry inh: 2.2µM; Marburg entry inh: inactive; Shiga toxin inh: inactive; AMA1 RON2 block: inactive
